SMILES strings stand for the structures. About 8,600 (12%) of roughly 69,000 compounds showed an effect of 50% or more. The sample as a whole holds a higher share of strong results than the screen did.

For the test, the system named is Plasmodium berghei. Kind of test: Screen against P. berghei liver stage (PbLuc), transformed with Luciferase, at 10uM. The class given is functional, HepG2. To be noted: tested at 10 uM.
On to `COCCN1CCOCC12CCN(C(=O)c1ccncc1)CC2`, for which the INHIBITION was found to be 47.4%. Turning to `CC(C)C(=O)N1CCc2onc(C(=O)NCCN(C)C)c2C1`, the INHIBITION was determined as 39.4%. The value for `Cc1cc(C)n(-c2cncc(N3CCN(C(=O)CN(C)C)CC3)n2)n1` was 52.6%. The value for `Cn1nc(COCC2CC2)c2c1CN(C(=O)c1ccno1)CC2` was 8.85%. The figure for `C[C@@H]1CN(C2CCCCC2)CC[C@@]1(O)C1CCOCC1` is 57.7%; for `CCc1cc(C(=O)N2CCCC2c2nc(C)c(CC)c(O)n2)on1` (centres undefined) it is -21.4%. `CCn1cnnc1CCNc1nc(C)cc(C)c1C#N`: the INHIBITION is on record as 32.775%. As to `CC(C)c1ncc(CN2CCC(O)(c3ccccc3F)CC2)cn1`, the INHIBITION was 33.04%.

Consider `CCOC1(C)C(=O)c2ccccc2N1Nc1ccccc1C(=O)CC` (centres undefined), for which the INHIBITION was 67.3%.

`CC1(C)CN(C(=O)CC2CCC2)C[C@]1(C)O`: the INHIBITION is 47.4%.

With `O=c1c2cccc(C(F)(F)F)c2ncn1C1CCNC1` (centres undefined), the INHIBITION was found to be 53.6%. The figure for `Cc1cccc(N(CCC(N)=O)C(=O)c2cc(-n3cccn3)ccn2)c1` is 8.92%.

Take `CCc1oc(C(=O)NC(C)c2ncn[nH]2)cc1CN1CCCC1` (centres undefined): the INHIBITION came to 7.24%. Consider `COc1ccc(N2CCOCC3(CCCN(c4cnccn4)C3)C2)cc1` (centres undefined), for which the INHIBITION is given as 53.9%. In the case of `Cc1nc(CNC(=O)N(CCCO)C2CCc3ccccc32)oc1C` (centres undefined), the INHIBITION was determined as 21.6%. The value for `Cc1nc(C)n(CC2CN(c3nnc(C)c(C)c3C#N)CCO2)n1` (centres undefined) was -27.3%. Regarding `O=C(Cc1ccsc1)N1CCCC(c2n[nH]c3nccnc23)C1` (centres undefined), the INHIBITION is on record as 59.1%.

Turning to `CCc1nnc2n1CCN(C(=O)c1ccc(-c3ccco3)[nH]c1=O)C2`, the INHIBITION is -19.6%. The value for `CCOc1ccc(CN(C)C2CCN(c3cc(C)nn3C)C2=O)cc1` (centres undefined) was 24.7%; that for `CSc1ccccc1C(=O)NCc1cc2n(n1)CCCN(CC(C)C)C2` was 38.2%; that for `CCn1c(C2CCN(C(=O)c3cc(CC(C)C)on3)CC2)nn(C)c1=O` was 21.8%.

Consider `COCCOc1ncccc1CNC(=O)N1CCOCC1`, for which the INHIBITION turned out to be 44.3%. The value for `Cc1cc(C(=O)N2CC[C@H]3[C@@H]2CCC(=O)N3c2ccccc2)no1` was 53.9%. Turning to `CN(Cc1cccnc1)Cc1cn2c(n1)CN(C1CCOCC1)CC2`, the INHIBITION is given as 4.57%. The value for `Cc1ccc(N2CCCC(NCc3ccc4c(c3)OCCO4)C2)nn1` (centres undefined) was -19.4%; that for `CCC(=O)N1CCN(C(=O)Nc2cccc(F)c2)[C@H]2CS(=O)(=O)C[C@H]21` was 61.9%.

`O=C(N[C@@H]1CCN(Cc2cc3ccccc3s2)C[C@H]1O)c1cccnc1`: the INHIBITION is on record as 22%. In the case of `COc1ccc2c(c1)OCC(Cc1ccc(N)cn1)C2` (centres undefined), the INHIBITION is -93%. In the case of `CN(C)c1ccc(CCCNC(=O)NCC(O)c2ccsc2)cc1` (centres undefined), the INHIBITION was 8.92%. Consider `COCCN1CCC(CNc2nccc(-c3cnn(C)c3)n2)CC1`, for which the INHIBITION was found to be 13.3%. Consider `Cc1ccnc(NC(=O)c2ccc(Br)o2)c1`, for which the INHIBITION is recorded as -51.5%. The value for `Cc1ccc(C)c(S(=O)(=O)CCNC2CCc3ncnn3C2)c1` (centres undefined) was -21.9%. The value for `CS(=O)(=O)NCC1CCCN(C(=O)COCC2CC2)C1` (centres undefined) was 48.1%; that for `O=C(Cc1cccnc1)N1CCC2(CC1)CCN(C1CCOC1)C2` (centres undefined) was 53.4%; that for `CCN(CC(=O)Nc1cc(Cl)ccc1C)C(=O)c1cnccn1` was -25.9%. Turning to `O=C(C[S+]([O-])Cc1cccc(F)c1)NC1CCCC1` (centres undefined), the INHIBITION came out at 54.4%. With `Cc1nnnn1-c1cc(NCc2cc(C#N)ccc2F)ccc1F`, the INHIBITION was 32.3%. For the compound `Cc1cc(C)n(CC2CCCCN2C(=O)c2ccc3c(c2)OCO3)n1` (centres undefined), the INHIBITION came to 5.97%.

In the case of `CCn1c(=O)nc(N)c2c(-c3ccc(OC)cc3)csc21`, the INHIBITION is listed as 23.9%. The figure for `CN1CCN(Cc2noc(CCc3nc(-c4ccccc4)no3)n2)CC1` is 74.4%. The value for `CCc1cccc(N2CCC(NC(=O)c3ccc(=O)[nH]n3)CC2)c1` was 21.9%; that for `O=C(CCc1nnc(-c2ccsc2)o1)NCC1CCN(C2CC2)C1` (centres undefined) was -6.04%; that for `O=C(C1CCOCC1)N1CCOCC(Cc2ncccn2)C1` (centres undefined) was 19.3%. With `Cc1cc(NC(=O)CN2CCc3c(nc(C(C)C)n3C)C2)n(C)n1`, the INHIBITION stood at 36%. Take `CC(C)Nc1nc2c(c(NC3CC3)n1)CN(C(=O)c1ccncc1)CC2`: the INHIBITION is 5.36%. Regarding `CC(C)CNC(=O)c1cc(C2CC2)nc2onc(C3CCNCC3)c12`, the INHIBITION was 13.5%. The value for `Cn1cc(C2CCCN2CCC(=O)N2CCc3sccc3C2)cn1` (centres undefined) was 19.2%; that for `Cc1ccccc1C1CCN(CCn2cc(-c3cccc(O)c3)nn2)C1` (centres undefined) was 59.3%; that for `COc1cccc(CNC(C)C)c1OCc1ccc(C)cc1` was 5.46%.

Take `c1cnnc(N[C@@H]2CC[C@@H]3CN(Cc4ccc5[nH]ccc5c4)C[C@@H]32)c1`: the INHIBITION was found to be 27.2%.

Turning to `Cc1cccc(CN2C[C@@H]3CN(Cc4ccoc4)CCO[C@@H]3C2)n1`, the INHIBITION is on record as 23.3%. The value for `Cc1ccc(C(=O)NC2CCCN(S(C)(=O)=O)C2)c(=O)[nH]1` (centres undefined) was 19.7%. The figure for `Cc1cccnc1C(Cc1ccsc1)NC(=O)Cn1cccnc1=O` (centres undefined) is 59%; for `CC(C)CCNc1nc(C(=O)NC2CC2)cs1` it is -30%.

The values above are taken from ChEMBL document CHEMBL4513216, “Probing the Open Global Health Chemical Diversity Library for Multistage-Active Starting Points for Next-Generation Antimalarials” (ACS Infect Dis, 2020).
